From PubChem BioAssay AID485341 (National Center for Advancing Translational Sciences (NCATS), 2010)
The whole screen tested about 330,000 compounds, of which about 1,700 (0.52%) were called active. Calls follow the shape of the dose curve; as a rule, active = well fitted inhibition curve with a large enough effect; inconclusive = small, poorly fitted or top-dose-only effect; inactive = no such curve, though single readings can be large or run the other way. The entries come from a sample that favours actives as a whole.

Each compound was assayed against Beta-lactamase (Escherichia coli (strain K12)) (UniProt P00811) (assay: qHTS Inhibitors of AmpC Beta-Lactamase (assay without detergent)). Details: AmpC nitrocefin hydrolysis, absorbance 480 nm, 0.0001% Triton; series mostly up to 57.1 µM; activity change, negative = inhibition: at the top concentration.
Sequence of Beta-lactamase (Escherichia coli (strain K12)) (P00811 whole entry, looked up): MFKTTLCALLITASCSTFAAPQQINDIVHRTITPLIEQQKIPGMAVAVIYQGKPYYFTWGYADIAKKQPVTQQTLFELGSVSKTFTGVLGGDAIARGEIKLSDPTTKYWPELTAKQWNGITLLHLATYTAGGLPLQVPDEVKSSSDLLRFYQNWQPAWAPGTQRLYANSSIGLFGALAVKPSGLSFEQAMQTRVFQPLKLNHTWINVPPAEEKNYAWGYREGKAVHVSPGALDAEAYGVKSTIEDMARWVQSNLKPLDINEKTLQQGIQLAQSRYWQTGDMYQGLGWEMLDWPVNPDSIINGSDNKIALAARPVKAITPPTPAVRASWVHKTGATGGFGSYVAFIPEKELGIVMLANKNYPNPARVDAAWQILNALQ
Procedure: NIH Molecular Libraries Probe Production Network [MLPCN] NIH Chemical Genomics Center [NCGC] Assay Provider: Professor Brian Shoichet, UCSF Assay Overview: This aggregation profiling approach exploits the sensitivity of aggregate formation to detergent. Inhibition of b-lactamase is measured in the presence and absence of 0.01% Triton X-100. This particular assay had the prescence of 0.01% Triton X-100. See Pubchem assay "Promiscuous and Specific Inhibitors of AmpC Beta-Lactamase (assay without detergent)" for related screen. Compounds that inhibit only in the absence of detergent are considered likely promiscuous aggregators. A screen of 1,030 compounds was performed in Brian Shoichet's lab in 96-well format. AmpC activity was measured by following the absorbance at 480 nm. Nitrocefin is a chromogenic substrate: while nitrocefin is yellow (lmax 390 nm), the product of its hydrolysis is red (lmax 486 nm, 17,000 M-1). AmpC beta lactamase was provided by Shoichet Lab, UCSF.
Buffer: 20 mM phosphate buffer, pH 7.0 Triton X-100: No Detergent screen: 0.0001%, Detergent screen: 0.01%. Reagents/Controls: Buffer in columns 3 and 4 as negative control (no enzyme). 5.3 nM AmpC in columns 1, 2, 5-48. Titration of UCSF compound 9 control (from 10 mM, then 1:2) pin-transferred to column 2. Column 1 is neutral (100% activity). Assay Steps: Six uL of reagents were dispensed to 1536-well Greiner black clear bottom plates. Compounds and controls (23 nL) were transferred via Kalypsys PinTool. The plates were incubated for 15 min at room temperature, and then 2 uL of 800 uM solution of nitrocefin was added to start the reaction. The plates were immediately transferred to and read every 20 seconds for 4 min on ViewLux (Perkin-Elmer) High-throughput CCD imager using 480 nm absorbance protocol. During dispense, reagent bottles were kept submerged into 4 deg C water bath. Keywords: NIH Roadmap, MLSCN, MLI, MLSMR, qHTS, NCGC, AmpC Beta-Lactamase, Aggregation
Also: nearly all actives have a fitted effect of over 20% in size.
Potency is read from the fitted curve at half-maximal effect.

Row | Structure (SMILES) | activity change, negative = inhibition | Potency
1 | Cc1ccc(N(CC(=O)Nc2cc(C)cc(C)c2)S(=O)(=O)c2cccc3nonc23)cc1 |  | 15.8 µM (active)
2 | Cc1cc(NC(=O)CS(=O)(=O)c2cn(C)c3ccccc23)no1 |  | 10 µM (active)
3 | O=C(NCc1ccc(Cl)cc1)C(=O)NCC1CCCN1S(=O)(=O)c1cccs1 (stereo unspecified) |  | 35.5 µM (active)
4 | O=C(Cc1cccs1)Nc1nnc(SCc2ccc(F)cc2)s1 | -23.8% (inactive) | 
5 | CC1=C[C@H]2Cc3cc(C)cc(C)c3S(=O)(=O)[C@@H]2C=C1 | -29.6% (inactive) | 
6 | CCCCn1c(N)c(N(CCOC)C(=O)COc2c(C)cccc2C)c(=O)[nH]c1=O | -17.2% (inactive) | 
7 | O=C(CN(c1cccc(Cl)c1)S(=O)(=O)c1ccccc1)NN=C1CCCC1 | -55.4% (inactive) | 
8 | Clc1ccc(C2CC(c3cccs3)n3ncnc3N2)cc1Cl (stereo unspecified) |  | 0.708 µM (active)
9 | Cn1c(=O)c2c(nc(NCCNC(=O)c3ccco3)n2Cc2ccccc2F)n(C)c1=O | -7.23% (inactive) | 
10 | COc1ccc(C)cc1Nc1nc(C)nc2c1oc1ccccc12 | -2.54% (inactive) | 
11 | COc1cccc(N(CC(=O)NCc2ccccc2)C(=O)CCC(=O)Nc2nccs2)c1 | -5.9% (inactive) | 
12 | O=C(CSc1nc2ccccc2c(=O)[nH]1)Nc1nc(-c2ccc(Br)cc2)cs1 | -21.7% (inactive) | 
13 | CCN(C(=O)COC(=O)C1CCN(S(=O)(=O)c2ccc(C)c(C)c2)CC1)C1CCS(=O)(=O)C1 (stereo unspecified) | 114% (inactive) | 
14 | Cc1csc(=O)n1CC(=O)OCC(=O)N(CC(C)C)c1c(N)n(Cc2ccccc2)c(=O)[nH]c1=O | -26.2% (inactive) | 
15 | COC(=O)[C@]1(Cc2ccccc2)N[C@H](CN(C)S(=O)(=O)c2ccc(OC(F)(F)F)cc2)[C@@H]2C(=O)N(Cc3ccccc3)C(=O)[C@@H]21 | -12.4% (inactive) | 
16 | CCC(=O)N(Cc1ccccc1)c1ccccn1 | -9.04% (inactive) | 
17 | Cc1c(C(=O)N(C)CCc2cnn(C)c2)oc2c(F)cccc12 | 17.1% (inactive) | 
18 | Cc1ccc(C)c(NC(=O)CSc2nnc(Cc3cccn3C)n2-c2ccc(F)cc2)c1 | 80.5% (inactive) | 
19 | Cc1ccc(S(=O)(=O)N(CC(=O)NCc2ccco2)c2ccccc2C)cc1 | -17% (inactive) | 
20 | CCCCN(C(=O)C1CCC1)c1c(N)n(Cc2ccccc2)c(=O)[nH]c1=O | -7.77% (inactive) | 
21 | CCn1c2ccccc2c2cc(NC(=O)Nc3ccc([N+](=O)[O-])cc3C)ccc21 | -19.7% (inactive) | 
22 | CCn1nnc(NC(=O)c2c(OC)cccc2OC)n1 | -5.33% (inactive) | 
23 | Cc1ccc(C(=O)NNc2ncnc3ccccc23)cc1 | -20.7% (inactive) | 
24 | O=C(O)CCN=C1CCc2ccccc2N1 | -16.2% (inactive) | 
25 | CC(=O)NCc1ccc(-c2csc(NC(=O)CCCc3nc4ccccc4c(=O)[nH]3)n2)cc1 | -1.05% (inactive) | 
26 | Cn1c2c(c(=O)n(C)c1=O)C(c1cccc([N+](=O)[O-])c1)Nc1ccccc1O2 (stereo unspecified) | -8.07% (inactive) | 

Row | Structure (SMILES) | activity change, negative = inhibition | Potency
27 | Cc1ccc(C(=O)NNC(=O)c2ccc3c(c2)OCCO3)cc1 | -13.1% (inactive) | 
28 | Cc1nc(N2CCCC2C(=O)O)c2oc3ccccc3c2n1 (stereo unspecified) | -11.1% (inactive) | 
29 | CC(=O)c1c(C)c[nH]c1C | -13.8% (inactive) | 
30 | COC(=O)CCC(=O)N1CCCC(CO)(Cc2ccccc2)C1 (stereo unspecified) | -7.35% (inactive) | 
31 | CCOC(=O)c1sc(NC(=O)CSc2n[nH]c(CC)n2)nc1C | -18.1% (inactive) | 
32 | O=C(OCC1O[C@@H](OC(=O)c2cc(O)c(O)c(O)c2)[C@@H](OC(=O)c2cc(O)c(O)c(O)c2)[C@@H](OC(=O)c2cc(O)c(O)c(O)c2)[C@@H]1OC(=O)c1cc(O)c(O)c(O)c1)c1cc(O)c(O)c(O)c1 (stereo partly specified) |  | 1 µM (active)
33 | CC[N+]1(CC)CC2=Cc3ccccc3CC2C1 (stereo unspecified) | -10.4% (inactive) | 
34 | CC(C)n1c(=O)c(C=Nc2ccc(Br)cc2)c(O)n(Cc2ccco2)c1=O |  | 14.1 µM (active)
35 | O=C(CSc1nc(O)c(Cc2ccccc2)c(=O)[nH]1)Nc1nc2c(s1)CCCC2 | -39.3% (inactive) | 
36 | CCC(C)NC(=O)c1ccccc1NC(=O)c1ccccc1N(C)S(C)(=O)=O (stereo unspecified) | -6.03% (inactive) | 
37 | O=c1cc(CO)oc(C(Nc2cccc(C(F)(F)F)c2)c2ccccn2)c1O (stereo unspecified) | -7.84% (inactive) | 
38 | CC(=O)Nc1cccc(C(=O)OCC(=O)Nc2nnc(-c3ccccc3)o2)c1 | -23.2% (inactive) | 
39 | CC(C)CN(C(=O)COC(=O)c1ccc2ccccc2c1)c1c(N)n(Cc2ccccc2)c(=O)[nH]c1=O | -12.6% (inactive) | 
40 | COC(=O)c1ccc(NC(=O)CSc2nnc(Cc3cccn3C)n2-c2ccc(F)cc2)cc1 | 144% (inactive) | 
41 | Cc1ccc(C(C[N+](=O)[O-])c2c(C)cc3ccccn23)cc1 (stereo unspecified) |  | 22.4 µM (active)
42 | CC(C)(C)C(=O)N(Cc1ccccc1)c1ccccn1 | -13.5% (inactive) | 
43 | CCOc1c2ccc(C(=O)NCc3ccc4c(c3)OCO4)cc2nn1C |  | 0.316 µM (active)
44 | O=C(O)CCCC(=O)Nc1ccc(Oc2cccc(C(F)(F)F)c2)nc1 | -13.8% (inactive) | 
45 | COc1ccc(C(=O)O)cc1S(=O)(=O)NCc1cccnc1 | -9.22% (inactive) | 
46 | CCc1ccc(-n2c(=S)sc3c(=O)n(-c4ccccc4OC)c(=S)[nH]c32)cc1 | -39% (inactive) | 
47 | Cc1cc(NC(=O)CSCc2ccccc2C)no1 | -5.58% (inactive) | 
48 | CS(=O)(=O)N1CCN(C(=O)CSc2ccccc2)CC1 | -3.69% (inactive) | 
49 | O=C(O)CN1c2cccc3cccc(c23)S1(=O)=O | -20.4% (inactive) | 
50 | CC(C)Cn1c(CN(Cc2ccccc2)Cc2ccccc2)nc2c1c(=O)n(C)c(=O)n2C |  | 3.55 µM (active)
51 | O=C(COC(=O)c1cc(=O)[nH]c2ccccc12)Nc1nc(-c2cccc(Br)c2)cs1 |  | 14.1 µM (active)
